Consider 23 compounds from PubChem BioAssay (Tox21).

Test [1] can be described thus: qHTS assay for small molecule agonists of the p53 signaling pathway (AID 651631; calls by dose curve; note: nearly all actives have a fitted effect of over 15% in size). The method, boiled down:
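Agonist mode screen using a stably integrated beta-lactamase gene under p53 response elements in HCT-116 cells. Compound exposure lasts 16 h at 37 °C; fluorescence intensity is measured following 2 h FRET substrate loading.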
In general terms: Quantitative high-throughput screening tests each substance at several concentrations.

The nature of test [2]: qHTS assay for small molecules that induce genotoxicity in human embryonic kidney cells expressing luciferase-tagged ATAD5 (AID 651632). Note: nearly all actives have a fitted effect of over 15% in size. The essentials: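 HEK293T cells carrying luciferase-tagged ATAD5 were given compound or DMSO vehicle and incubated 16 hr at 37C, 5% CO2. Luciferase activity was read after 30 min at room temperature with Amplite; a rise signals genotoxic stress.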

The nature of test [3]: qHTS assay for small molecule agonists of the p53 signaling pathway - cell viability (AID 651633; calls by dose curve;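 note: p53RE-bla HCT reporter cells with a stable beta-lactamase p53 reporter; series mostly up to about 83 µM; nearly all actives have a fitted effect of over 30% in size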). The essentials:
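p53RE-bla cells, seeded at 4,000 per well and rested 5 h at 37 C/5% CO2, received compounds in DMSO for 16 h at 37 C. CellTiter-Glo was then added, and luminescence was read after 30 min at room temperature to gauge cytotoxicity.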

A short description of test [4]: qHTS assay for small molecules that induce genotoxicity in human embryonic kidney cells expressing luciferase-tagged ATAD5 - cell viability (AID 651634; calls by dose curve; note: nearly all actives have a fitted effect of over 25% in size). The essentials: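 HEK293T cells carrying luciferase-tagged ATAD5, 2,000 cells/well, exposed to compound for 15.5 hr at 37C. Viability read as live-cell protease activity by CellTiter-Fluor fluorescence after 30 min at 37C.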

Test [5] in a line: qHTS assay for small molecule disruptors of the mitochondrial membrane potential - cell viability (AID 720634; calls by dose curve;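 note: human HepG2 liver cancer cells; series mostly up to about 83 µM; nearly all actives have a fitted effect of over 20% in size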). The method, boiled down:
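HepG2 cells, 2,000 per well, attached overnight, then treated 1 hr at 37 C, 5% CO2. Viability read as ATP by CellTiter-Glo luminescence after 30 min at room temperature. Read in the same wells as the m-MPI membrane-potential dye assay.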

The nature of test [6]: qHTS assay for small molecule disruptors of the mitochondrial membrane potential (AID 720635). Note: potency is the fitted concentration of half-maximal effect. The essentials: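 HepG2 cells (2,000/well) attached overnight at 37C, then took compound for 1 hr at 37C, 5% CO2. Mito-MPS dye was added for 30 min; fluorescence was read at 490/535 nm (monomers) and 540/590 nm (aggregates).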
A short description of test [7]: qHTS assay to test for compound auto fluorescence at 590 nm (red) in HepG2 cells (AID 720674). The essentials: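 Intrinsic compound fluorescence in the red window (Ex/Em 540/590 nm) is measured in attached HepG2 cells exposed for 1 hr, DMSO vehicle as baseline, benchmarked to Rose Bengal sodium.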
A short description of test [8]: qHTS assay to test for compound auto fluorescence at 535 nm (green) in HepG2 cells (AID 720675).
Test [9] can be described thus: qHTS assay to test for compound auto fluorescence at 590 nm (red) in HEK293 cells (AID 720679). The method, boiled down:
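Intensity at 540nm excitation and 590nm emission is reported as Rose Bengal sodium-equivalent autofluorescence. Measurements followed overnight exposure (37C, 5% CO2) of HEK293 cells, 2,000 per well, to 23 nL compound.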

A short description of test [10]: qHTS assay to test for compound auto fluorescence at 460 nm (blue) in HEK293 cells (AID 720678). The method, boiled down:
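HEK293, 2,000 cells/well, 10% dialyzed FBS; attach 4-5 hr 37C; pin compound or DMSO; o/n 37C/5% CO2; fluorescence 405/460 nm; triamterene-equivalent units.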

Unmarked numbers belong to inactive results. Results filed as inconclusive are left out. Calls of active or inactive are those of the source. Unless noted, calls come from the whole dose curve; as a rule, active = well fitted curve in the direction sought with a large enough effect in the repeat runs; inconclusive = weak or mixed curves; inactive = no such curve, though single readings can be large; an effect the other way counts as inactive or inconclusive.
% is set by controls: 0 for no effect and ±100 for the full control effect.

For the compound `COc1ccc(C(=O)c2cccc(O)c2)c(OC)c1`, the Potency result in [1], in test [2], in test [3], in test [4] and in test [5] was “inactive” each time. Moreover, the Potency in test [6] was 30.6 µM (active). Moreover, the call in [7], in test [8] and in test [9] was inactive.
As to `CC(CCO)CCc1ccccc1` (configuration not stated), the Potency entry in test [1], in test [2], in test [3], in test [4], in test [5] and in test [6] was “inactive” throughout. In addition, the result in test [7], in test [8] and in test [9] was inactive.
As to `COc1ccc(CCC(=O)c2c(O)cc(O[C@@H]3O[C@H](CO)[C@@H](O)[C@H](O)[C@H]3O[C@@H]3O[C@@H](C)[C@H](O)[C@@H](O)[C@H]3O)cc2O)cc1O`, the Potency entry in [1], in [2], in test [3], in test [4], in test [5] and in test [6] was “inactive” each time. Moreover, the Potency result in [10] is “inactive”. Further, the outcome in test [7], in test [8] and in test [9] was inactive.
For `Cc1cnc(C)c(C)n1`, the Potency entry in test [1], in test [2], in test [3], in test [4], in [5] and in [6] was “inactive” throughout. For the same compound, in test [10], the Potency entry was “inactive”. Moreover, the compound was called inactive in test [7], in test [8] and in [9].
Turning to `CN1C(=O)CC(C)(c2ccccc2)C1=O` (configuration not stated), the Potency result in test [1], in [2], in test [3], in test [4], in test [5] and in test [6] was “inactive” throughout. Further, in test [10], the Potency result was “inactive”. Also, the outcome in test [7], in test [8] and in test [9] was inactive.
Regarding `CC(=O)Oc1ccc(C(=C2CCCCC2)c2ccc(OC(C)=O)cc2)cc1`, the Potency entry in test [1], in test [2], in test [3], in [4], in [5] and in test [6] was “inactive” in each case. In addition, the Potency entry in test [10] is “inactive”. Moreover, the outcome in [7], in [8] and in [9] was inactive.
Consider `CC(=O)CC(c1ccc([N+](=O)[O-])cc1)c1c(O)c2ccccc2oc1=O` (configuration not stated), for which the Potency entry in [1], in test [2], in test [3], in [4] and in [5] was “inactive” each time. The Potency in [6] was 7.17 µM (active). For the same compound, in test [7], the fluorescence, relative to Rose Bengal is -0.182% [at 18.6 µM]. Moreover, the fluorescence, % of triamterene in test [10] is -0.0105% [at 18.6 µM]. In addition, in [9], the fluorescence, % of fluorescent control is 0.088% [at 18.6 µM].
For `CCC(=O)OC/C=C/c1ccccc1`, the Potency entry in test [1], in test [2], in test [3], in [4], in test [5] and in test [6] was “inactive” throughout. For the same compound, the Potency result in test [10] was “inactive”. For the same compound, the result in test [7], in test [8] and in [9] was inactive.
Take `CC1(C)C2=CCCC(C)(C)[C@]23CC[C@H]1C3`: the Potency entry in test [1], in test [2], in test [3], in test [4], in test [5] and in [6] was “inactive” each time. Further, the Potency entry in test [10] was “inactive”. The outcome in [7], in test [8] and in test [9] was inactive.
Regarding `O=C1OCCN1/N=C/c1ccc([N+](=O)[O-])o1`, the Potency result in test [1], in [2], in test [3], in test [4], in test [5] and in test [6] was “inactive” each time. In addition, the Potency entry in [10] was “inactive”. Moreover, the compound was classed as inactive in [7], in test [8] and in test [9].
Consider `CCCOC(=O)c1ccc(N)cc1`, for which the Potency result in test [1], in [2], in test [3], in test [4], in [5] and in [6] was “inactive” each time. Moreover, the Potency entry in [10] is “inactive”. Further, the result in [7], in test [8] and in [9] was inactive.
As to `CC(=O)Nc1ccccc1C`, the Potency entry in test [1], in test [2], in [3], in test [4], in test [5] and in test [6] was “inactive” in each case. Besides, in test [10], the Potency entry was “inactive”. Further, the result in test [7], in test [8] and in test [9] was inactive.
Turning to `Fc1c(F)c(F)c(Br)c(F)c1F`, the Potency entry in [1], in [2], in test [3], in test [4], in test [5] and in test [6] was “inactive” each time. Also, the Potency result in [10] is “inactive”. Further, the call in [7], in [8] and in [9] was inactive.
In the case of `CCOC(=O)C(C)Oc1ccc(Oc2nc3ccc(Cl)cc3o2)cc1` (configuration not stated), the Potency result in test [1], in [2], in [3], in test [4], in test [5] and in test [6] was “inactive” each time. For the same compound, the Potency entry in test [10] is “inactive”. The compound was called inactive in test [7], in test [8] and in test [9].
Regarding `CCCOCCOCCO`, the Potency result in [1], in [2], in test [3], in test [4], in test [5] and in [6] was “inactive” each time. Besides, the compound was classed as inactive in [7], in test [8] and in [9].
In the case of `O=C(O)c1ccc(CO)o1`, the Potency entry in test [1], in [2], in [3], in [4], in test [5] and in [6] was “inactive” each time. Besides, in test [10], the Potency entry was “inactive”. The outcome in test [7] and in [9] was inactive.
For `C[Si]1(C)O[Si](C)(C)O[Si](C)(C)O1`, the Potency result in test [1], in test [2], in test [3], in test [4], in test [5] and in test [6] was “inactive” in each case. The outcome in [7], in test [8] and in test [9] was inactive.
In the case of `CC(COc1ccc(C(C)(C)C)cc1)OS(=O)OCCCl` (configuration not stated), the Potency entry in test [1], in test [2], in test [3], in test [4], in [5] and in test [6] was “inactive” each time. In addition, the Potency result in test [10] is “inactive”. For the same compound, the call in test [7], in test [8] and in test [9] was inactive.
For `CCC(C)(O)CCC=C(C)C` (configuration not stated), the Potency entry in test [1], in test [2], in [3], in [4], in test [5] and in test [6] was “inactive” throughout. Besides, the result in test [7], in test [8] and in [9] was inactive.
In the case of `CCCOC(=O)c1ccc(C(=O)OCCC)nc1`, the Potency result in test [1], in [2], in test [3], in test [4], in [5] and in test [6] was “inactive” throughout. Further, in [10], the Potency entry was “inactive”. Also, the compound was classed as inactive in test [7], in test [8] and in test [9].
For the compound `CCCCCCCCCOC(C)=O`, the Potency result in test [1], in [2], in test [3], in test [4], in [5] and in test [6] was “inactive” throughout. Moreover, in test [10], the Potency result is “inactive”. In addition, the result in test [7] and in test [9] was inactive.
As for `O=C(/C=C/c1ccccc1)OCCCc1ccccc1`, the Potency entry in test [1], in test [2], in test [3], in test [4], in test [5] and in test [6] was “inactive” each time. For the same compound, the Potency result in test [10] was “inactive”. Besides, the call in test [7], in test [8] and in test [9] was inactive.
As to `N#C[C@@H]1C[C@@H]2C[C@@H]2N1C(=O)[C@@H](N)C12CC3CC(CC(O)(C3)C1)C2`, the Potency entry in test [1], in [2], in test [3], in test [4], in test [5] and in test [6] was “inactive” in each case. Also, the Potency result in [10] is “inactive”. Further, the result in test [7], in [8] and in [9] was inactive.
